# Data taken from PubChem BioAssay.
# Target: Torsin-1A-interacting protein 1 (Homo sapiens) (UniProt Q5JTV8)
# Experiment: compound microarray binding of lysate hLAP1 – cell lysate, small-molecule microarray, COS7 lysate, 635/667 nm fluorescence, primary screen (AID 1116)
# Details: 635 nm fluorescence, higher = more signal
# Chain of Torsin-1A-interacting protein 1 (Homo sapiens) (Q5JTV8 whole entry, looked up): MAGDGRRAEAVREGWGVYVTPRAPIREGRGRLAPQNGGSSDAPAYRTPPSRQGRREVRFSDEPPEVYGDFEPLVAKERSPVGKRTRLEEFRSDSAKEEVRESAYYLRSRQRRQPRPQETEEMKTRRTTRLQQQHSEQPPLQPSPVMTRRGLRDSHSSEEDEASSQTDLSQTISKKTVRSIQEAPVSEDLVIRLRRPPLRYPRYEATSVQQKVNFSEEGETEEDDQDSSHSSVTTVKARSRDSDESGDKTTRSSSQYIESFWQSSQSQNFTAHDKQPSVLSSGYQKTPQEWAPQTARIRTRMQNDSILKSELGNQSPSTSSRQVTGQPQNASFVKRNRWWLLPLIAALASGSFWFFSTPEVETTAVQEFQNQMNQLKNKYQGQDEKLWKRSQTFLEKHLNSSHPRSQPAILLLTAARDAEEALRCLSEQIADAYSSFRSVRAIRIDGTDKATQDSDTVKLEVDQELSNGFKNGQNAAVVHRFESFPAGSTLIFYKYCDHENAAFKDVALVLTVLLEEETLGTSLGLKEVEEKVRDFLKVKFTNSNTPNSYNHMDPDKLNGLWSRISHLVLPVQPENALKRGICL
row,SMILES,composite z-score
1,COCCOC(=O)N1C(=O)[C@@]2(c3cc(C#CCC(C(=O)OC)C(=O)OC)ccc31)[C@H](C(=O)Nc1nc3ccccc3s1)[C@H]1C(=O)O[C@H](c3ccccc3)[C@H](c3ccccc3)N1[C@@H]2c1ccc(O)cc1,0.706
2,COc1ccc(C(O)C2C=CC3C(=O)N(c4ccccc4)C(=O)C3N2Nc2ccc([N+](=O)[O-])cc2)c2ccccc12 (stereo not given),1.6
3,COc1ccc(C(=O)Nc2ccc3c(c2)[C@@]2(O[C@H](CCO)[C@@H]([Si](C)(C)c4ccc(OC)cc4)[C@@H]2C)C(=O)N3Cc2ccccc2)cc1,0.518
4,[N-]=[N+]=Nc1ccccc1[C@@H]1OC(c2ccc(OCCCO)cc2)=N[C@]1(CCS(=O)(=O)c1ccccc1)C(=O)NCC(O)CO (stereo not given in full),2.18
5,COC(=O)[C@@]1(Cc2ccccc2)[C@H]2c3cc(C(=O)N(C)C)n(Cc4ccc(S(C)(=O)=O)cc4)c3C[C@H]2CN1C(=O)c1ccccc1,1.29
